The record followed here is paper PMC8384837, “Expanding the binding specificity for RNA recognition by a PUF domain”.

Changes are numbered by the printed parent chain.

Holding throughout (test): yeast three-hybrid, YBZ-1, SC-Leu-His + 0.5 mM 3-AT, 4 days
Holding throughout (conditions): tags: N-Gal4 AD-HA kept; label: inside an RPR1-promoter hybrid RNA with tandem MS2 sites; ssRNA

Test [1] deals with T1, PUM1 PUF domain R6-NRQ (Homo sapiens, UniProt Q14671 828-1176, Y1044R).
T1 sequence: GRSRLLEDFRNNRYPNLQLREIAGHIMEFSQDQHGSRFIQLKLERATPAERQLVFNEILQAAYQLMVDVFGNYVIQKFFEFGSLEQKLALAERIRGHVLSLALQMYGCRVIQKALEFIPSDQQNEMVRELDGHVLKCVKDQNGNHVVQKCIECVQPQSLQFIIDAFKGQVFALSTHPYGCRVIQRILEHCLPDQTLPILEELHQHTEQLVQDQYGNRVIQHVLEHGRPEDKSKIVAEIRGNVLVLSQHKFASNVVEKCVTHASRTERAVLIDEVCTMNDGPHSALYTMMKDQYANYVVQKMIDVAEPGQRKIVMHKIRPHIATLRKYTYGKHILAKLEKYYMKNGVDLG
A digest of the protocol:
(§1)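 The interaction score is the log change in how often each variant appears, from input to selection. Frequencies came from PCR-amplified, Illumina-sequenced repeat regions of Pumilio-1 PUF domain libraries grown in strain YBZ-1 (LexA–MS2 coat fusion, HIS3 reporter) alongside matching RNA elements. Input plates were SC-Leu and selection plates were SC-Leu-His + 0.5 mM 3-AT, each for four days, and the log2 calculation used a pseudocount of 1 where a variant was absent.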

Test [2] deals with PUM1 PUF domain R8-KFH (Homo sapiens, UniProt Q14671 828-1176, N1122K;Y1123F;Q1126H). In a few lines: as §1
The target of test [3] is T2, PUM1 PUF domain R6-FYR (Homo sapiens, UniProt Q14671 828-1176, N1043F;Q1047R).
T2 sequence: T1 sequence with N216F, R217Y, Q220R
A digest of the protocol: as §1

Test [4] concerns the target PUM1 PUF domain R3-LYQ (Homo sapiens, UniProt Q14671 828-1176, C935L;R936Y). In a few lines: as §1
For test [5], the target named is PUM1 PUF domain R4-SCM (Homo sapiens, UniProt Q14671 828-1176, N971S;H972C;Q975M). A digest of the protocol:
as §1

Test [6] deals with PUM1 PUF domain R3-RPS (Homo sapiens, UniProt Q14671 828-1176, C935R;R936P;Q939S). In a few lines:
as §1

For test [7], the target named is PUM1 PUF domain R8-KWW (Homo sapiens, UniProt Q14671 828-1176, N1122K;Y1123W;Q1126W). A digest of the protocol: as §1
Test [8] deals with PUM1 PUF domain R3-VHW (Homo sapiens, UniProt Q14671 828-1176, C935V;R936H;Q939W). A digest of the protocol:
as §1

Test [9] has as its target PUM1 PUF domain R8-LYA (Homo sapiens, UniProt Q14671 828-1176, N1122L;Q1126A). In a few lines: as §1
Test [10] deals with T3, PUM1 PUF domain R6-HRK (Homo sapiens, UniProt Q14671 828-1176, N1043H;Y1044R;Q1047K).
T3 sequence: T1 sequence with N216H, Q220K
In a few lines:
as §1

The target of test [11] is T4, PUM1 PUF domain R6-FWL (Homo sapiens, UniProt Q14671 828-1176, N1043F;Y1044W;Q1047L).
T4 sequence: T1 sequence with N216F, R217W, Q220L
In a few lines:
as §1

The target in test [12] is PUM1 PUF domain R3-CRH (Homo sapiens, UniProt Q14671 828-1176, Q939H). A digest of the protocol:
as §1

For test [13], the target named is PUM1 PUF domain R5-GKD (Homo sapiens, UniProt Q14671 828-1176, C1007G;R1008K;Q1011D). A digest of the protocol: as §1
The target of test [14] is PUM1 PUF domain R5-GCR (Homo sapiens, UniProt Q14671 828-1176, C1007G;R1008C;Q1011R). In a few lines:
as §1

Test [15] concerns the target PUM1 PUF domain R5-KPL (Homo sapiens, UniProt Q14671 828-1176, C1007K;R1008P;Q1011L). In a few lines:
as §1

In test [16] the target is PUM1 PUF domain R2-GFD (Homo sapiens, UniProt Q14671 828-1176, N899G;Y900F;Q903D). In a few lines:
as §1

Test [17] concerns the target PUM1 PUF domain R3-RAS (Homo sapiens, UniProt Q14671 828-1176, C935R;R936A;Q939S). In a few lines:
as §1

PUM1 PUF domain R3-RAS, sequence (Q14671 828-1176 C935R/R936A/Q939S): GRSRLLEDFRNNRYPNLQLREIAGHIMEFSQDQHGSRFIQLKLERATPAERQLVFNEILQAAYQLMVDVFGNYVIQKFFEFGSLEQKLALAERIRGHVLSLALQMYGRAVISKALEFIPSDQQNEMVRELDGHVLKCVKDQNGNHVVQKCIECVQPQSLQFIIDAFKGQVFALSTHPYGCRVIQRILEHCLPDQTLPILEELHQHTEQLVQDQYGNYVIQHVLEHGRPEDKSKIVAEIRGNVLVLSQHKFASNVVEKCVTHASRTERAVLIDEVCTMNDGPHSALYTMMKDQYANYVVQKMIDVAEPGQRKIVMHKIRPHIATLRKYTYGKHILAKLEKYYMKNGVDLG
PUM1 PUF domain R5-KPL, sequence (Q14671 828-1176 C1007K/R1008P/Q1011L): as the sequence (Q14671 828-1176 C935R/R936A/Q939S) above, with R108C, A109R, S112Q, C180K, R181P, Q184L counted along it

In the case of “GGCUAGAACUAGUGGAUCCCCCGGCGCCCGGCGGCUCGAGCCCGGGUAAGUGUAAAUAGUCUGCAUGCCGCCGGGCGCCAUGCCUGCAGGUCGACUCUAGAAAACAUG”, the binding signal was 7.58 log2 enrichment (interaction score) in test [1]; 2.89 log2 enrichment (interaction score) in test [2]; 4.96 log2 enrichment (interaction score) in [3]; 3.33 log2 enrichment (interaction score) in test [4]; 2.65 log2 enrichment (interaction score) in test [5]; 0.42 log2 enrichment (interaction score) in test [6]. The binding signal in test [7] was 3.43 log2 enrichment (interaction score); in test [8], 3.99 log2 enrichment (interaction score); in [9], 1.25 log2 enrichment (interaction score); in test [10] it was 2.98 log2 enrichment (interaction score); in test [11], 5.31 log2 enrichment (interaction score); in test [12], 3.86 log2 enrichment (interaction score).
“GGCUAGAACUAGUGGAUCCCCCGGCGCCCGGCGGCUCGAGCCCGGGUAAGUGUCAAUAGUCUGCAUGCCGCCGGGCGCCAUGCCUGCAGGUCGACUCUAGAAAACAUG”: the binding signal in [13] was 2.2 log2 enrichment (interaction score); in [14] it was 5.08 log2 enrichment (interaction score); in test [15] it was 4.18 log2 enrichment (interaction score).
Regarding “GGCUAGAACUAGUGGAUCCCCCGGCGCCCGGCGGCUCGAGCCCGGGUAAGUGUUAAUAGUCUGCAUGCCGCCGGGCGCCAUGCCUGCAGGUCGACUCUAGAAAACAUG”, the values for the binding signal in test [13] and in test [14] were 3.71 log2 enrichment (interaction score) and 3.22 log2 enrichment (interaction score), respectively.
Consider “GGCUAGAACUAGUGGAUCCCCCGGCGCCCGGCGGCUCGAGCCCGGGUAAGUGUAAAGAGUCUGCAUGCCGCCGGGCGCCAUGCCUGCAGGUCGACUCUAGAAAACAUG”, for which the binding signal in test [16] was 4.7 log2 enrichment (interaction score).
“GGCUAGAACUAGUGGAUCCCCCGGCGCCCGGCGGCUCGAGCCCGGGUAAGCGUAAAUAGUCUGCAUGCCGCCGGGCGCCAUGCCUGCAGGUCGACUCUAGAAAACAUG”: the binding signal is 3.24 log2 enrichment (interaction score) in test [2], 5.85 log2 enrichment (interaction score) in test [7] and 2.77 log2 enrichment (interaction score) in [9].
With “GGCUAGAACUAGUGGAUCCCCCGGCGCCCGGCGGCUCGAGCCCGGGUAAGUGUACAUAGUCUGCAUGCCGCCGGGCGCCAUGCCUGCAGGUCGACUCUAGAAAACAUG”, the binding signal in test [5] is 3.79 log2 enrichment (interaction score).
For “GGCUAGAACUAGUGGAUCCCCCGGCGCCCGGCGGCUCGAGCCCGGGUAAGUGUAAUUAGUCUGCAUGCCGCCGGGCGCCAUGCCUGCAGGUCGACUCUAGAAAACAUG”, the binding signal was 3.4 log2 enrichment (interaction score) in test [6] and 3.67 log2 enrichment (interaction score) in test [17].
Turning to “GGCUAGAACUAGUGGAUCCCCCGGCGCCCGGCGGCUCGAGCCCGGGUAAGUGAAAAUAGUCUGCAUGCCGCCGGGCGCCAUGCCUGCAGGUCGACUCUAGAAAACAUG”, the binding signal in test [11] is 5.88 log2 enrichment (interaction score).
